Reference: PubChem BioAssay AID1159580 (chemical genetic matrix, 2015)
Out of some 5,500 compounds screened, about 2,000 (36%) were called active. Another 18% or so got no clear call; they are omitted. Rule as the data show it: active = normalized growth mostly below about 0.91 (no sharp cut-off); inconclusive = no clear call, values can overlap the other calls; inactive = mostly above about 0.92. This is one part of the list.

Experiment: chemical genetic growth profiling, strain panel (AID 1159580);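 also: tested at 20 µM; growth read once vehicle control cultures reached saturation at 30 °C; 1 = growth at the plate median or of vehicle wells; lower values mean less growth of the strain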
Settings: growth OD

Measured: normalized growth

CCCCN(CC)c1c([N+](=O)[O-])cc(C(F)(F)F)cc1[N+](=O)[O-]
inactive: S. cerevisiae deletion strains, locus YJR075W, strain HOC1, hits give low values 1 | S. cerevisiae deletion strains, locus YKL009W, strain mrt4, hits give low values 1.04 | S. cerevisiae deletion strains, locus YKL068W, hits give low values 1.01 | S. cerevisiae deletion strains, locus YKL085W, strain MDH1 (second series), hits give low values 1.01 | S. cerevisiae deletion strains, locus YKL085W, strain MDH1, hits give low values 1.01 | S. cerevisiae deletion strains, locus YKL160W, strain elf1, hits give low values 1.02 | S. cerevisiae deletion strains, locus YKL190W, strain CNB1, hits give low values 1.02 | S. cerevisiae deletion strains, locus YKR001C, strain vps1, hits give low values 1.04 | S. cerevisiae deletion strains, locus YKR026C, strain gcn3, hits give low values 1.02 | S. cerevisiae deletion strains, locus YKR091W, strain srl3, hits give low values 1.01 | S. cerevisiae deletion strains, locus YLL001W, strain dnm1, hits give low values 1.01 | S. cerevisiae deletion strains, locus YLL026W, hits give low values 1 | S. cerevisiae deletion strains, locus YLL041C, strain sdh2, hits give low values 1.01 | S. cerevisiae deletion strains, locus YLR027C, strain aat2, hits give low values 0.996 | S. cerevisiae deletion strains, locus YLR039C, strain RIC1, hits give low values 1.02 | S. cerevisiae deletion strains, locus YLR058C, strain SHM2, hits give low values 1.01 | S. cerevisiae deletion strains, locus YLR102C, strain apc9, hits give low values 1.01 | S. cerevisiae deletion strains, locus YLR113W, strain HOG1, hits give low values 0.973 | S. cerevisiae deletion strains, locus YLR221C, strain rsa3, hits give low values 1 | S. cerevisiae deletion strains, locus YLR258W, strain gsy2, hits give low values 1.01 | S. cerevisiae deletion strains, locus YLR262C, strain YPT6 (second series), hits give low values 0.995 | S. cerevisiae deletion strains, locus YLR262C, strain YPT6, hits give low values 1.02 | S. cerevisiae deletion strains, locus YLR268W, strain sec22, hits give low values 1.02 | S. cerevisiae deletion strains, locus YLR320W, strain mms22, hits give low values 1.02 | S. cerevisiae deletion strains, locus YLR330W, strain CHS5, hits give low values 1.01 | S. cerevisiae deletion strains, locus YLR342W, strain FKS1 (second series), hits give low values 1.08 | S. cerevisiae deletion strains, locus YLR342W, strain FKS1, hits give low values 1 | S. cerevisiae deletion strains, locus YLR357W, strain rsc2, hits give low values 1.03 | S. cerevisiae deletion strains, locus YLR370C, strain arc18, hits give low values 1.01 | S. cerevisiae deletion strains, locus YLR371W, strain rom2, hits give low values 1.01 | S. cerevisiae deletion strains, locus YLR384C, strain iki3, hits give low values 1 | S. cerevisiae deletion strains, locus YLR418C, strain cdc73, hits give low values 1 | S. cerevisiae deletion strains, locus YML016C, strain PPZ1, hits give low values 1.01 | S. cerevisiae deletion strains, locus YML032C, strain rad52, hits give low values 1.02 | S. cerevisiae deletion strains, locus YML120C, strain ndi1, hits give low values 1.03 | S. cerevisiae deletion strains, locus YML124C, strain tub3, hits give low values 1.01 | S. cerevisiae deletion strains, locus YMR058W, strain fet3, hits give low values 1.02 | S. cerevisiae deletion strains, locus YMR078C, strain ctf18, hits give low values 1.01 | S. cerevisiae deletion strains, locus YMR125W, strain sto1, hits give low values 1.01 | S. cerevisiae deletion strains, locus YMR129W, hits give low values 1.02 | S. cerevisiae deletion strains, locus YMR205C, strain PFK2, hits give low values 1 | S. cerevisiae deletion strains, locus YMR223W, strain ubp8, hits give low values 1.02 | S. cerevisiae deletion strains, locus YMR231W, strain pep5, hits give low values 0.997 | S. cerevisiae deletion strains, locus YMR263W, strain SAP30, hits give low values 1.02 | S. cerevisiae deletion strains, locus YMR307W, strain GAS1, hits give low values 0.998 | S. cerevisiae deletion strains, locus YNL067W, strain RPL9B, hits give low values 1.01 | S. cerevisiae deletion strains, locus YNL071W, strain lat1, hits give low values 1.02 | S. cerevisiae deletion strains, locus YNL128W, strain TEP1, hits give low values 1.02 | S. cerevisiae deletion strains, locus YNL153C, strain GIM3, hits give low values 1.01 | S. cerevisiae deletion strains, locus YNL183C, strain NPR1, hits give low values 0.999 | S. cerevisiae deletion strains, locus YNL209W, strain ssb2, hits give low values 1.01 | S. cerevisiae deletion strains, locus YNL233W, strain BNI4, hits give low values 1.01 | S. cerevisiae deletion strains, locus YNL248C, strain rpa49, hits give low values 1.02 | S. cerevisiae deletion strains, locus YNL250W, strain rad50, hits give low values 1 | S. cerevisiae deletion strains, locus YNL271C, strain bni1, hits give low values 1.01 | S. cerevisiae deletion strains, locus YNL298W, strain CLA4, hits give low values 1.01 | S. cerevisiae deletion strains, locus YNL307C, strain MCK1, hits give low values 1.02 | S. cerevisiae deletion strains, locus YNL322C, strain KRE1 (second series), hits give low values 1.01 | S. cerevisiae deletion strains, locus YNL322C, strain KRE1, hits give low values 1.01 | S. cerevisiae deletion strains, locus YNR049C, strain mso1, hits give low values 1.01 | S. cerevisiae deletion strains, locus YNR052C, strain pop2, hits give low values 1.02 | S. cerevisiae deletion strains, locus YOL006C, strain TOP1, hits give low values 1.01 | S. cerevisiae deletion strains, locus YOL012C, strain htz1 0.93 | S. cerevisiae deletion strains, locus YOL147C, strain pex11, hits give low values 1.01 | S. cerevisiae deletion strains, locus YOR001W, strain rrp6, hits give low values 1.03 | S. cerevisiae deletion strains, locus YOR061W, strain CKA2, hits give low values 1.01 | S. cerevisiae deletion strains, locus YOR069W, strain VPS5, hits give low values 1.01 | S. cerevisiae deletion strains, locus YOR070C, strain gyp1, hits give low values 1.02 | S. cerevisiae deletion strains, locus YOR080W, strain dia2, hits give low values 1 | S. cerevisiae deletion strains, locus YOR083W, strain WHI5, hits give low values 1.02 | S. cerevisiae deletion strains, locus YOR106W, strain vam3, hits give low values 0.994 | S. cerevisiae deletion strains, locus YOR136W, strain idh2, hits give low values 1.01 | S. cerevisiae deletion strains, locus YOR144C, strain elg1, hits give low values 1.01 | S. cerevisiae deletion strains, locus YOR184W, strain ser1, hits give low values 1.03 | S. cerevisiae deletion strains, locus YOR231W, strain MKK1, hits give low values 1.06 | S. cerevisiae deletion strains, locus YOR265W, strain rbl2, hits give low values 1.03 | S. cerevisiae deletion strains, locus YOR270C, strain vph1, hits give low values 1.06 | S. cerevisiae deletion strains, locus YOR290C, strain snf2, hits give low values 1.04 | S. cerevisiae deletion strains, locus YOR316C, strain cot1, hits give low values 1.01 | S. cerevisiae deletion strains, locus YPL051W, strain arl3, hits give low values 1 | S. cerevisiae deletion strains, locus YPL055C, strain LGE1, hits give low values 1.01 | S. cerevisiae deletion strains, locus YPL078C, strain atp4, hits give low values 1.02 | S. cerevisiae deletion strains, locus YPL106C, strain sse1, hits give low values 1.03 | S. cerevisiae deletion strains, locus YPL240C, strain hsp82, hits give low values 1.01 | S. cerevisiae deletion strains, locus YPL241C, strain CIN2, hits give low values 1.01 | S. cerevisiae deletion strains, locus YPL256C, strain CLN2, hits give low values 1.05 | S. cerevisiae deletion strains, locus YPR119W, strain clb2, hits give low values 1.01 | S. cerevisiae deletion strains, locus YPR141C, strain kar3, hits give low values 1.01 | S. cerevisiae deletion strains, locus YPR163C, strain tif3, hits give low values 1.01 | S. cerevisiae deletion strains, locus YPR167C, strain met16, hits give low values 1.02 | S. cerevisiae deletion strains, strain wtn01, hits give low values 1.01 | S. cerevisiae strains, strain wild type, hits give low values 1.01
